From PubChem
PAFAH2 FP inh: PAFAH2 enzyme inhibitors, primary screen, biochemical, fluorescence polarization, human; recombinant PAFAH2, FP-rhodamine activity probe; AID 492956, 2010; inhibition, % at 3.39 µM; 340,000 compounds, 0.99% hits;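 active = inhibition above the mean over all tested compounds plus 3 SD, cut at about 30% in these data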;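 also: inhibitors block probe labeling of enzyme so polarization drops; 0% = enzyme with DMSO and 100% = wells lacking PAFAH2 protein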
pPAFAH FP inh: pPAFAH enzyme inhibitors, primary screen, biochemical, fluorescence polarization, human; inhibition, % at 3.39 µM; AID 463082, 2010; recombinant pPAFAH, FP-rhodamine probe fluorescence polarization; 330,000 compounds, 1.5% hits; Platelet-activating factor acetylhydrolase (Homo sapiens), Q13093;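 active = inhibition above the mean inhibition across the screen plus 3 SD, cut at about 25% in these data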;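 also: inhibitors block binding of the rhodamine activity-based probe so polarization drops; 0% = enzyme with DMSO and 100% = wells lacking pPAFAH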
Fh CTSL1 inh: Fasciola hepatica cathepsin L1 inhibitors, primary screen, counter-screen for PFM18AAP inhibitor project, biochemical, QFRET, fluorogenic peptide substrate | recombinant F. hepatica cathepsin L1, Z-Leu-Arg-MCA fluorescence | inhibition, % at 5.96 µM | AID 1906, 2009 | 300,000 compounds, 0.49% hits;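 active = inhibition above the mean of all tested compounds plus 3 SD, set per screening campaign, cut at about 17% in these data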;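 also: 0% = plate median of test compound wells and 100% = 1 µM Z-Phe-Ala-diazomethylketone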
PAFAH1B3 FP inh: PAFAH1B3 enzyme inhibitors, primary screen, biochemical, fluorescence polarization, human; recombinant PAFAH1B3, FP-rhodamine probe; AID 492972, 2010; inhibition, % at 3.39 µM; Platelet-activating factor acetylhydrolase IB subunit alpha1 (Homo sapiens), Q15102; 340,000 compounds, 0.28% hits;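 active = inhibition above the screen-wide average of all tested compounds plus 3 SD, cut at about 25% in these data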;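 also: 0% = enzyme with DMSO only and 100% = wells lacking PAFAH1B3 protein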
PAFAH1B2 inh: PAFAH1B2 enzyme inhibitors, primary screen, biochemical, fluorescence polarization, human; 340,000 compounds, 1.2% hits; inhibition, % at 3.39 µM; recombinant PAFAH1B2, FP-rhodamine activity probe;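 active = inhibition above the mean of all tested compounds plus 3 SD, cut at about 24% in these data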;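 also: 0% = enzyme with DMSO and 100% = wells lacking PAFAH1B2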
PP5 primary: PP5 phosphatase inhibitors, primary screen, biochemical, fluorescence; Serine/threonine-protein phosphatase 5 (Homo sapiens), P53041; AID 1987, 2009; purified PP5c, OMFP substrate fluorescence; 320,000 compounds, 0.18% hits; inhibition, % at 6.7 µM;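 active = inhibition above the campaign's mean inhibition across all tested compounds plus 3 SD, cut at about 9.5% in these data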;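 also: 0% = DMSO only and 100% = 100 µM cantharidin control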
Target sequence (P53041 whole entry, looked up): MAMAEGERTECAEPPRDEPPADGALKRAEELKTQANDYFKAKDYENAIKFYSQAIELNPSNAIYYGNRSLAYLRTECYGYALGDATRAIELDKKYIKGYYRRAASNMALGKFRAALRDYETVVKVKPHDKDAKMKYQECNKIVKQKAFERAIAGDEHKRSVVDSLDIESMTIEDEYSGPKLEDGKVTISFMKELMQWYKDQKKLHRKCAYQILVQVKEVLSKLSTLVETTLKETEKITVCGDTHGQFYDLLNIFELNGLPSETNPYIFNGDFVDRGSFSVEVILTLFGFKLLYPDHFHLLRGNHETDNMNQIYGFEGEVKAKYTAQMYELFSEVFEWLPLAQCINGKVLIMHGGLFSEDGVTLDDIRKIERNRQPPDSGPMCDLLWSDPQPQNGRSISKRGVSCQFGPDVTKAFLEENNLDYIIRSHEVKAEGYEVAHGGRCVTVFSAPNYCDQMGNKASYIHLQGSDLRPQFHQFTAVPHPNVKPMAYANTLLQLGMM
PAFAH2 FP conf: PAFAH2 enzyme inhibitors, confirmation, biochemical, fluorescence polarization, human; shares compounds with PAFAH2 FP inh; recombinant PAFAH2, FP-rhodamine activity probe; inhibition, % at 3.39 µM; 2,300 compounds, 65% hits; AID 493030, 2011;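 active = mean inhibition over three repeats above a set limit taken from the earlier primary screen, cut at about 30% in these data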;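 also: inhibitor blocks binding of rhodamine activity probe so polarization falls; 0% = enzyme with DMSO and 100% = wells lacking PAFAH2 protein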
* hit, by the source's call; · = no result shown. Sampled rows, rich in hits. Any-hit rate of the full collection: about 3%.

SMILES | PAFAH2 FP inh | pPAFAH FP inh | Fh CTSL1 inh | PAFAH1B3 FP inh | PAFAH1B2 inh | PP5 primary | PAFAH2 FP conf
O=C(COC(=O)c1ccc(NS(=O)(=O)c2ccc3c(c2)OCCO3)cc1)NCC1CCCO1 (configuration not stated) | 23 | 6 | -4 | 3 | 6 | 0 | ·
Cc1onc(-c2ccccc2)c1-c1nc2ccccc2c(=O)o1 | 63* | -5 | 4 | -1 | 5 | 2 | 60*
COc1cc(C)ccc1OCc1cc(C(=O)N2CCC(c3ccc(F)cc3)C2)no1 (configuration not stated) | -13 | 0 | 10 | 9 | -3 | 0 | ·
COc1ccc(NC(=O)C2CCN(C(=O)Nc3ccccc3)CC2)cc1S(=O)(=O)N(C)C | -8 | 1 | · | 5 | 1 | 4 | ·
CCN(CC)S(=O)(=O)c1ccc(NC(=O)COC(=O)c2ccc(Br)o2)cc1 | 2 | 10 | -18 | 1 | 5 | 4 | ·
CCN(CC)S(=O)(=O)c1ccc(C)c(NC(=O)COC(=O)c2ccc(C)c(S(=O)(=O)N3CCOCC3)c2)c1 | 81* | 14 | -5 | 4 | 1 | 3 | 61*
COCCN=c1scc(-c2ccccc2)n1/N=C/c1c[nH]c2ccccc12 | 13 | 12 | 2 | 6 | 4 | 1 | ·
O=C(CC12CC3CC(CC(C3)C1)C2)NCc1ccccc1 | 4 | 4 | 1 | 5 | 14 | -1 | ·
O=C1OC2(CCCCC2)OC(=O)C1=CNc1nc2ccccc2s1 | 41* | -2 | 0 | 4 | 9 | -1 | 21
Cc1ccc(Cl)cc1NC(=O)COC(=O)CC1CCCCC1 | 31* | 13 | · | 6 | 11 | 4 | 22
C/C=C/C(=O)OCC(=O)Nc1cc(-c2cc(C)c(C)cc2C)nn1-c1ccccc1 | 41* | -5 | -6 | -4 | -1 | 3 | 30*
COc1ccc(-c2coc3c(C)c4oc(=O)c(CC(=O)O)c(C)c4cc23)cc1 | 4 | · | · | 5 | 7 | · | ·
Cn1c(=O)c2c(ncn2CC(=O)Nc2cc(S(=O)(=O)N3CCCCC3)ccc2O)n(C)c1=O | 32* | -3 | · | 3 | 1 | · | 21
CC(C)(C)SC(=O)CC1NS(=O)(=O)OCC1NC(=O)OCC(Cl)(Cl)Cl (configuration not stated) | 49* | -5 | 0 | 5 | 4 | -3 | 34*
CCCNS(=O)(=O)c1cc2c3c(c1)CCN3C(=O)CC2 | -3 | 9 | -3 | 5 | 2 | 0 | ·
C/C(=N/OC(=O)c1ccc(C)cc1)c1cccs1 | 70* | 16 | -3 | -2 | -3 | -1 | 52*
N#Cc1ccccc1NC(=O)COC(=O)/C=C/c1ccc(S(=O)(=O)N2CCOCC2)cc1 | 51* | 6 | · | 5 | 2 | · | 31*
Cc1ccc(S(=O)(=O)N2CCN(C(=O)COC(=O)c3ccc(Cl)c(S(N)(=O)=O)c3)CC2)c(C)c1 | 1 | · | · | 6 | -4 | · | ·
O=C(O)CCn1nnc2ccccc21 | 7 | 3 | 2 | 1 | 6 | 0 | ·
COc1ccc(CCNC(=O)c2c(O)c3ccccc3[nH]c2=O)cc1 | -3 | 0 | 7 | 1 | 0 | 5 | ·
O=C1CCC(C(=O)Nc2cccc(Br)c2)N1 (configuration not stated) | -2 | 5 | -1 | 8 | 0 | 3 | ·
Cc1cc(C)nc(SCC(=O)c2ccc(O)c(O)c2)n1 | 13 | 5 | 5 | 17 | 5 | -1 | ·
O=C(CC1(O)C(=O)Nc2ccccc21)c1ccccc1 (configuration not stated) | -4 | -1 | -2 | 6 | -1 | -1 | ·
O=C(O)c1ccc(CNC(=O)c2ccccc2NC(=O)c2ccc([N+](=O)[O-])cc2)cc1 | 38* | 2 | 3 | 4 | 4 | -2 | 30*
COc1ccc(CC(=O)N/N=C(\C)c2cccc(NC(=O)C3CC3)c2)cc1 | 3 | · | · | -8 | 0 | · | ·
SMILES | PAFAH2 FP inh | pPAFAH FP inh | Fh CTSL1 inh | PAFAH1B3 FP inh | PAFAH1B2 inh | PP5 primary | PAFAH2 FP conf
O=C(Nc1ccc(-c2csc(Nc3ccccc3)n2)cc1)c1cc([N+](=O)[O-])cc(C(F)(F)F)c1 | 50* | 2 | 3 | 22 | 23 | -1 | -8
CCN(c1ccc(NC(=O)COC(=O)c2ccc(C)s2)cc1)C(C)C | 46* | 18 | -2 | 5 | -1 | 0 | 40*
O=Cc1ccc(C(=O)OCC(=O)N2CCCC2)cc1 | -6 | 2 | -1 | 0 | -2 | 3 | ·
CCC(=O)NC(c1ccco1)c1cc(Cl)c2ccccc2c1O (configuration not stated) | 8 | 4 | · | -1 | -2 | 3 | ·
COc1cccc(NC(=O)COC(=O)/C=C/c2c(C)nn(-c3ccccc3)c2C)c1 | 78* | 2 | · | -3 | -9 | 6 | 80*
N#Cc1cc(NC(=O)c2ccc(F)cc2)c(=O)n2c1[nH]c1ccccc12 | · | 5 | -3 | · | · | 0 | ·
Cc1nc(C)c(C(=O)OCC(=O)Nc2ccccc2SCC#N)s1 | 43* | 6 | · | -6 | 1 | 3 | 33*
Cc1ccn(C(=O)c2ccc(NC(=O)C3CC3)cc2)n1 | 63* | 0 | -6 | 3 | -1 | 2 | 53*
CCCC1(c2ccccc2)NC(=O)N(CC(=O)NCC2COc3ccccc3O2)C1=O (configuration not stated) | 7 | 3 | · | -3 | 8 | 1 | ·
O=C(COC(=O)c1ccccc1)NCc1cccs1 | 36* | 9 | -3 | 13 | 0 | 0 | 20
CC1CC1C(=O)OCC(=O)Nc1cccc(S(=O)(=O)NC2=NCCCCC2)c1 (configuration not stated) | 34* | 5 | -10 | 6 | 4 | 1 | 20
O=C(COC(=O)CC(NC(=O)c1ccccc1Cl)c1ccccc1)Nc1cccc(F)c1 (configuration not stated) | 82* | 8 | -1 | -10 | 5 | 3 | 76*
COc1ccccc1/C=C/C(=O)OCC(=O)Nc1ccc(Cl)cn1 | 83* | 24 | -15 | 4 | 3 | 3 | 79*
O=C(COC(=O)c1ccco1)NCC1CCCCC1 | 80* | · | · | 5 | 7 | · | 60*
COC(=O)c1cc(S(=O)(=O)NCCc2ccc(C)cc2)c[nH]1 | -1 | 11 | 14 | 2 | 5 | 2 | ·
CCCn1nc(C(=O)NNC(=O)CCCOc2ccc(OC)cc2)c2ccccc2c1=O | 12 | -9 | · | 5 | 3 | 0 | ·
COc1ccc(C(=O)OCC(=O)NC2CCCC2)c(OC)c1OC | 89* | 12 | -1 | 4 | 1 | 2 | 81*
